An excerpt weighted towards active compounds, which were near 2.4% of everything screened.
Pol beta inh-1 – qHTS Assay for Inhibitors of DNA Polymerase Beta. P06746. Potency, µM (top dose mostly 114 µM), most hits filed as inhibitors. hit rate 1.3% among 340,000. Pol beta primer extension/strand displacement, fluorescence kinetic
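Reaction started by 50 nM substrate onto compound-treated Pol beta (10 nM, 15 min preincubation, room temperature); plates read at 0 min and 10 min. Normalized concentration-effect data fitted by four-parameter Hill equation.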
Pol iota inh – qHTS for Inhibitors of Polymerase Iota | Pol iota fluorescent replication assay, 10 min | Potency, µM (top dose mostly 115 µM), most hits filed as inhibitors | DNA polymerase iota (Homo sapiens), Q9UNA4 | hit rate 1% among 390,000
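Pol iota at 10 nM preincubated 15 min with compounds at room temperature; reaction started with fluorescent substrate, 50 nM final. Fluorescence read kinetically at 0 and 10 min; buffer-only wells as negative control.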
POLK inh – qHTS for Inhibitors of Polymerase Kappa | DNA polymerase kappa (Homo sapiens), Q9UBT6 | purified Pol kappa, fluorescent DNA synthesis assay, 10 min | Potency, µM (top dose mostly 107 µM), most hits filed as inhibitors | hit rate 0.53% among 400,000
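10 nM Pol kappa preincubated 15 min at room temperature with compounds, then reaction started with substrate at 50 nM final. Fluorescence read kinetically at 0 and 10 min; buffer-only wells served as negative control.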
WRN inhibitor – qHTS for Inhibitors of WRN Helicase; Bifunctional 3'-5' exonuclease/ATP-dependent helicase WRN (Homo sapiens), Q14191; WRN helicase unwinding, fluorescent forked duplex, kinetic; Potency, µM (doses to about 114 µM), hits mostly inhibitors; hit rate 0.46% among 360,000; AID 651768, 2012; note: nearly all actives have a fitted effect of over 55% in size
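Primary qHTS, 1536-well format. 20 nM WRN + compound, 15 min RT; start with 100 nM forked fluorophore/quencher duplex, 2 mM ATP (final); kinetic read ex 525/em 598 nm.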
Pol eta inh-1 – qHTS for Inhibitors of Polymerase Eta | DNA polymerase eta (Homo sapiens), Q9Y253 | recombinant Pol eta, fluorescent DNA replication assay | Potency, µM (titrated, usually from 114 µM), usual class: inhibitors | hit rate 1.2% among 390,000
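Pol eta at 10 nM preincubated with compounds 15 min at room temperature; reaction started with fluorescent substrate (50 nM final) and read kinetically at 0 and 10 min.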
FEN1 inh – qHTS Assay for the Inhibitors of Human Flap endonuclease 1 (FEN1); hit rate 0.35% among 390,000; P39748; Potency, µM (titrated, usually from 114 µM), hits mostly inhibitors; Recombinant FEN1 flap cleavage, fluorescence, 15 min; note: nearly all actives have a fitted effect of over 65% in size
Target sequence (P39748 whole entry, looked up): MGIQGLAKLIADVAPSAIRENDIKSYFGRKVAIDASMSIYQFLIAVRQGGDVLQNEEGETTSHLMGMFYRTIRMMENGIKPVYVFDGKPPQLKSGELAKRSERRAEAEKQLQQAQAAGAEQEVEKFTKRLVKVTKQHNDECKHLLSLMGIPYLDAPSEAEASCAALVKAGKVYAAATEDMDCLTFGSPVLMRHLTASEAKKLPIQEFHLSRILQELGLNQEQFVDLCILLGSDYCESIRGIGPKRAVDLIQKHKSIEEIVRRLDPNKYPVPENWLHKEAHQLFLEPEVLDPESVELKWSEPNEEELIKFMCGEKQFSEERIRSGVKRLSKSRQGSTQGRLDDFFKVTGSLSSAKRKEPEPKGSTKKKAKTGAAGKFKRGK
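Compounds are tested as a concentration series against 10 nM FEN1; after a 15 min room-temperature preincubation, 50 nM substrate starts cleavage, with plate reads at 0 and 15 min. Normalized responses are fitted by a Hill equation.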
Pol beta inh-2 – Inhibitors of DNA Polymerase Beta: Hit validation. shares compounds with Pol beta inh-1. Pol beta primer extension/strand displacement, fluorescence kinetic. Potency, µM, actives largely listed as inhibitors. hit rate 87% among 250. AID 540280, 2011; calls by dose curve
Klenow counter – Inhibitors of DNA Polymerase Beta: Hit Validation in Klenow Fragment Assay; shares compounds with Pol beta inh-1; Klenow exo- polymerase counter-screen, fluorescent DNA substrate; activity change, negative = inhibition, % at 57.1 µM; 250 tested, under 10 active; AID 540300, 2011
HIV RT inh – Inhibitors of DNA Polymerase Beta: Hit Validation in HIV-RT Assay; shares compounds with Pol beta inh-1; HIV-1 RT polymerase activity, counter-screen; activity % (negative = inhibition, positive = activation), % at 57.1 µM; 250 tested, under 10 active; AID 540301, 2011
POLB inh gel – Inhibitors of DNA Polymerase Beta: Hit Validation in Radiolabeled Extension Assay; inhibition, % at 10 µM; AID 540325, 2011; shares compounds with Pol beta inh-1; radiolabeled primer extension gel assay, phosphorimager; hit rate 91% among 110;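 active = inhibition at 10 µM of 30% or more; inconclusive = no clear call, values can overlap the other calls; inactive = inhibition at 10 µM under 30%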
Pol iota confirm – qHTS for Inhibitors of Polymerase Iota: Confirmatory Assay for Cherry-picked Compounds. shares compounds with POLK inh. Pol iota primer extension, TAMRA/BHQ fluorescence. Potency, µM, hits mostly inhibitors. hit rate 77% among 1,500. AID 720496, 2013
Pol eta inh-2 – qHTS for Inhibitors of Polymerase Eta: Confirmatory Assay for Cherry-picked Compounds. Potency, µM, usual class: inhibitors. shares compounds with Pol eta inh-1. Pol eta primer extension, TAMRA/BHQ fluorescence, 10 min. hit rate 64% among 2,600. AID 720502, 2013
Of the large screens only hits and unclear results are named; the others gave an inactive call (follow-up assays come after a bar, where shown). Unless noted, calls come from the whole dose curve; as a rule, active = well fitted curve in the direction sought with a large enough effect; inconclusive = small, poorly fitted or top-dose-only effect, or another doubt; inactive = no such curve, though single readings can be large; an effect the other way counts as inactive or inconclusive.

Cc1ccc2nc(/C(C#N)=C\c3ccc(Oc4ccc(C(F)(F)F)cc4[N+](=O)[O-])cc3)[nH]c2c1	Pol beta inh-1 7.08µM, WRN inhibitor 56.2µM, Pol eta inh-1 inconclusive | Pol beta inh-2 14.1 | Klenow counter inactive | HIV RT inh inactive | Pol iota confirm 42.3
Cc1cc(C)n(-c2nc(N(c3ccccc3)c3ccccc3)nc(-n3nc(C)cc3C)n2)n1	none
CC1Cc2cc(/C=C3/SC(=S)NC3=O)ccc2O1 (centres undefined)	none
Cc1cc(=O)[nH]c(SCC(=O)c2ccc(O)c(O)c2)n1	Pol beta inh-1 11µM, Pol iota inh 50µM, POLK inh inconclusive, Pol eta inh-1 18µM | Pol beta inh-2 28 | Klenow counter inactive | HIV RT inh inconclusive | POLB inh gel inactive
O=C(CCC1CCCN(C(=O)c2ccc3[nH]ccc3c2)C1)N1CCN(c2ccccn2)CC1 (centres undefined)	none
Cc1cc(C)cc(NS(=O)(=O)c2ccc(-c3cc(C)no3)cc2)c1	none (no result: WRN inhibitor)
O=C(Nc1cc(Cl)cc(Cl)c1)c1ccc(Cn2c(=O)[nH]c3ccsc3c2=O)cc1	Pol beta inh-1 14µM, Pol eta inh-1 inconclusive | Pol beta inh-2 inconclusive | Klenow counter inactive | HIV RT inh inactive | POLB inh gel 93
Cc1cc(=O)oc2cc(OCc3ccc(C(=O)OCC(=O)NC4CCS(=O)(=O)C4)cc3)ccc12 (centres undefined)	Pol beta inh-1 3.55µM, Pol iota inh 20µM, POLK inh 79.4µM, Pol eta inh-1 22.4µM | Pol beta inh-2 25.1 | Klenow counter inactive | HIV RT inh inactive | POLB inh gel 74.8 | Pol iota confirm 37.7 | Pol eta inh-2 26.9
CCCCc1cc(=O)oc2cc(C)c(CN3CCCC3)c(O)c12	Pol beta inh-1 5.01µM, Pol iota inh 11.2µM, POLK inh inconclusive, WRN inhibitor 50.1µM, Pol eta inh-1 20µM, FEN1 inh inconclusive | Pol beta inh-2 35.5 | Klenow counter inactive | HIV RT inh inactive | Pol eta inh-2 30.1
O=C(CC1Sc2ccccc2NC1=O)Nc1cccc(C(=O)O)c1 (centres undefined)	Pol beta inh-1 20µM, Pol iota inh 50.1µM, POLK inh 35.5µM, Pol eta inh-1 6.31µM | Pol beta inh-2 28.2 | Klenow counter inactive | HIV RT inh inactive | POLB inh gel inactive | Pol iota confirm 42.3 | Pol eta inh-2 7.57
Cc1ccc2nc3sc(C(=O)Nc4ccncc4)cc3cc2c1	none (no result: Pol beta inh-1, Pol iota inh, POLK inh, WRN inhibitor, Pol eta inh-1, FEN1 inh) | Pol iota confirm inconclusive
CCOc1cc(/C=C(\C#N)C(=O)Nc2cccc(C(=O)O)c2)ccc1OCc1ccc(Br)cc1	Pol beta inh-1 10µM, Pol iota inh 7.1µM, Pol eta inh-1 inconclusive, FEN1 inh inconclusive | Pol beta inh-2 3.5 | Klenow counter inactive | HIV RT inh inactive | Pol iota confirm 7.5
COCC(=O)N1CCC2(CCCN(C(=O)Nc3cccc(F)c3)C2)CC1	none (no result: Pol beta inh-1, Pol iota inh, WRN inhibitor, Pol eta inh-1, FEN1 inh)
CCc1cc2c(=O)c(-c3nc4ccccc4n3C)c(COCC(=O)O)oc2cc1O	none
O=C(NCCCN1CCN(c2ccccc2)CC1)c1nnc(Cc2c(F)cccc2Cl)o1	none (no result: WRN inhibitor)
Cc1ccc2nc(/C(C#N)=C/c3ccc(-c4cccc([N+](=O)[O-])c4)o3)[nH]c2c1	Pol beta inh-1 5µM, Pol iota inh 10µM, WRN inhibitor inconclusive, Pol eta inh-1 inconclusive, FEN1 inh 45µM | Pol beta inh-2 5.6 | Klenow counter inactive | HIV RT inh inactive | Pol iota confirm inconclusive | Pol eta inh-2 76
Cc1nc(C)c(C(=O)Nc2nc3c(C)cccc3s2)o1	Pol beta inh-1 18µM, Pol iota inh inconclusive, POLK inh 40µM, WRN inhibitor inconclusive, Pol eta inh-1 25µM, FEN1 inh inconclusive | Pol beta inh-2 32 | Klenow counter inactive | HIV RT inh inactive | Pol iota confirm inconclusive | Pol eta inh-2 48
CCN(CC)c1ccc(C(=O)O)cc1	none
O=C(COC(=O)c1ccc(S(=O)(=O)NCc2ccco2)cc1)Nc1ccc(Cl)cn1	Pol beta inh-1 16µM, Pol iota inh 22µM, POLK inh 79µM, Pol eta inh-1 20µM | Pol beta inh-2 22 | Klenow counter inactive | HIV RT inh inactive | POLB inh gel 100 | Pol eta inh-2 76
CCOc1cccc2sc(NC(=O)c3ccc(S(=O)(=O)N4CCCCC4)cc3)nc12	Pol beta inh-1 inconclusive (no result: WRN inhibitor)
COc1cc(O)ccc1-c1nc2cc(C)ccn2c1Nc1ccccc1C	none (no result: WRN inhibitor)
O=C(NCc1ccco1)c1c2c(nc3ccccc13)CCC2	Pol beta inh-1 11µM, Pol iota inh 8.9µM, POLK inh 32µM, WRN inhibitor 45µM, Pol eta inh-1 3.2µM, FEN1 inh inconclusive | Pol beta inh-2 25 | Klenow counter inactive | HIV RT inh inactive | POLB inh gel 99 | Pol iota confirm inconclusive | Pol eta inh-2 85
Cc1ccccc1Oc1nc2c(c(=O)n(C)c(=O)n2C)n1Cc1ccc(Br)cc1	none (no result: WRN inhibitor)
CN1C(=O)c2cccc3c(Cl)ccc(c23)C1=O	none
CCOC(=O)c1ccccc1NC(=O)c1ccc2nccnc2c1	Pol beta inh-1 8.9µM, Pol iota inh inconclusive, POLK inh inconclusive, Pol eta inh-1 20µM, FEN1 inh inconclusive | Pol beta inh-2 28 | Klenow counter inactive | HIV RT inh inactive | POLB inh gel 54 | Pol iota confirm inconclusive | Pol eta inh-2 30
Fc1ccc(-c2ccnc3nc(N4CCOCC4)nn23)cc1	none
COc1ccccc1NC(=O)CSc1ncc2c(n1)-c1ccccc1N(Cc1ccccc1C)S2(=O)=O	none (no result: WRN inhibitor)
